Measured values published in the OligoGym collection.

Target: MED28
Assay: pooled miR-30 sensor sort-seq; sequence = guide strand
Conditions: shRNA
Further: reference of the scale not given here.

Sequence	sensor-assay potency score (higher = more potent)
TCGTCCACCAAAGTACTGCTGG	-0.123
TAGTTCTGACACATCCTCTTTG	-0.787
TGTCTGTCTTGCAATATCCAGA	-0.689
TTCGAATTTCTTCCTGATCGGT	-0.329
TTAGTTCTGACACATCCTCTTT	-0.943
TAACTTGCTCTGGTTTCTGGAC	-0.587
TTTGTAAGAAAAAACATTCTGT	0.226
TTCCGCTGTAATTCATTCCTTA	0.0365
TCGAATTTCTTCCTGATCGGTG	-0.612
TAAAATGAACTCATTATCTGGC	0.719
TAAGAAAAAACATTCTGTCTGT	0.366

Target: MED31
Assay: as above
Conditions: shRNA

Sequence	sensor-assay potency score (higher = more potent)
AACATGTGTAAACACTGAGGGT	-0.84
TCGATTTCCAGCATCATCTGTC	0.22
TCTAACATGTGTAAACACTGAG	0.543
TTGCTGTTGCTGCTCTGCCAAG	-1.72
TATTGGAGCAGCTCTAACATGT	-0.528
TCCAACTCCAACTGAAACCGAA	-1.04
